Test results published in PubChem BioAssay (EPA / NIEHS).
Results filed as inconclusive are left out. Activity calls are given as the source filed them. How the source made its calls: active means hit-call score of the fitted dose curve at least 0.9, where 1 is the maximum; inconclusive means response in the unintended direction; inactive means score below 0.9.

Target: human Peroxisome Proliferator-activated Receptor delta (PPARd), PPARD (gene 5467) (UniProt Q03181)
Assay: ATG_PPARd_TRANS: Attagene TRANS-FACTORIAL HepG2 Assay for human Peroxisome Proliferator-activated Receptor delta (PPARd) (AID 2283002)
Method: ATG_TRANS is a cell-based, multiplexed-readout assay that uses HepG2, a human liver cell line, with measurements taken at 24 hours after chemical dosing in a 24-well plate.ATG_PPARd_TRANS is one of 30 assay component(s) measured or calculated from the ATG_TRANS assay. It is designed to make measurements of mRNA induction, a form of inducible reporter, as detected with fluorescence intensity signals by Reverse transcription polymerase chain reaction (RT-PCR) and Capillary electrophoresis technology.Data from the assay component ATG_PPARd_TRANS was analyzed into 1 assay endpoint. This assay endpoint, ATG_PPARd_TRANS, was analyzed in the positive analysis fitting direction relative to DMSO as the negative control and baseline of activity. Using a type of inducible reporter, measures of mRNA for gain-of-signal activity can be used to understand the reporter gene at the transcription factor-level as they relate to the gene PPARD. Furthermore, this assay endpoint can be referred to as a primary readout, because this assay has produced multiple assay endpoints where this one serves a reporter gene function. To generalize the intended target to other relatable targets, this assay endpoint is annotated to the nuclear receptor intended target family, where the subfamily is non-steroidal.
Human liver HepG2 cells are transiently transfected with multiple reporter transcription units (MRTUs) in 6-well plates using FuGene 6 reagent (Roche; 3 ml FuGene/1 mg DNA). The MRTU constructs are regulated by a cis-regulating element (promoter). […] A major difference between the CIS and TRANS system is that in CIS activities of endogenous TFs are measured, whereas the TRANS assay evaluates changes in activities of exogenous, chimeric NR-Gal4 proteins. […] At the end of 24 hour incubation, total RNA was isolated using TriZol reagent (Invitrogen). The isolated RNA is then reverse-transcribed using oligo(dT) primer and Mo-MLV reverse transcriptase (Invitrogen) with DNAse I (Ambion) treatment for 30 min. The one-tenth of the produced cDNA was amplified by PCR using Taq DNA polymerase (Invitrogen) and two reporter sequence-specific primers. The PCR products were fluorescently labeled by primer extension with 6-arboxyfluorescein (6-FAM) 5'-labeled reporter sequence-specific primer (2 min at 95 C, 20 s at 68 C and 10 min at 72 C) and these products were digested with 5U of HpaI (New England Biolabs) for 2h at 37 C. The fragments were purified using Qiaquick PCR columns (Qiagen), analyzed on an ABI 3130xL genetic analyzer (Applied Biosystems) with peak positions identified by using a set of X-rhodamine (ROX)-labeled MapMarker1000 molecular weight standards (BioVentures). The raw capillary electrophoresis data was processed using Attagraph software (Attagene).

Chain of human Peroxisome Proliferator-activated Receptor delta (PPARd), PPARD (gene 5467) (Q03181 whole entry, looked up): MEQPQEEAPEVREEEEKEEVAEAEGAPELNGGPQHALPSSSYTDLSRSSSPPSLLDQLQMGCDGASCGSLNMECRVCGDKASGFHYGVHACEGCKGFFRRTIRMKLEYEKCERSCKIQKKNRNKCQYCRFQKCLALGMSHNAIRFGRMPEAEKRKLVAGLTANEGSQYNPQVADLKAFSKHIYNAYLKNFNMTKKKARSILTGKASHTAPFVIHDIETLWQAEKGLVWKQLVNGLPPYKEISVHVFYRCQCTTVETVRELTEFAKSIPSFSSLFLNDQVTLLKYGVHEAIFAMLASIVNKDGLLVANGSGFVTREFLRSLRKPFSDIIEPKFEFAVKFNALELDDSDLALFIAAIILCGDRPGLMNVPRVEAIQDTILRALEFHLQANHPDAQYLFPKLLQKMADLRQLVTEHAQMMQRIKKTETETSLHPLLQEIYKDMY

Q: For `O=C(Nc1ccccc1)Nc1ccnc(Cl)c1`, which outcome is on record?
A: inactive

Q: With `C#CCOS(=O)OC1CCCCC1Oc1ccc(C(C)(C)C)cc1` (stereo unspecified) as the compound, how does the outcome read?
A: inactive

Q: With `CO/C=C(/C(=O)OC)c1ccccc1Oc1cc(Oc2ccccc2C#N)ncn1` as the compound, how does the outcome read?
A: inactive

Q: For `CC(C)C1(C)N=C(c2nc3ccccc3cc2C(=O)O)NC1=O` (stereo unspecified), which outcome is on record?
A: inactive

Q: `CNC(=S)S` was tested. Which outcome did it give?
A: inactive

Q: Which outcome does the source give for `Cc1ccc(-c2c(Cl)nc(C#N)n2S(=O)(=O)N(C)C)cc1` here?
A: inactive

Q: With `CC(C)Oc1cc(-n2nc(C(C)(C)C)oc2=O)c(Cl)cc1Cl` as the compound, how does the outcome read?
A: inactive

Q: `CN(C)C(=S)SSC(=S)N(C)C` was tested. Which outcome did it give?
A: inactive

Q: With `C=CC1(C)OC(=O)N(c2cc(Cl)cc(Cl)c2)C1=O` (stereo unspecified) as the compound, how does the outcome read?
A: inactive

Q: How did the outcome turn out when `CC1COC(Cn2cncn2)(c2ccc(Oc3ccc(Cl)cc3)cc2Cl)O1` (stereo unspecified) was run?
A: inactive

Q: `CCNc1nc(Cl)nc(NC(C)C)n1` was tested. Which outcome did it give?
A: inactive

Q: With `CON(C)C(=O)Nc1ccc(Cl)c(Cl)c1` as the compound, how does the outcome read?
A: inactive

Q: For `Fc1ccc(Oc2ccnc3cc(Cl)cc(Cl)c23)cc1`, which outcome is on record?
A: inactive

Q: Which outcome does the source give for `COC(=O)C=C(C)OP(=O)(OC)OC` here?
A: inactive

Q: With `OC(c1ccc(Cl)cc1)(c1cncnc1)c1ccccc1Cl` (stereo unspecified) as the compound, how does the outcome read?
A: inactive

Q: For `O=C(O)COc1nc(Cl)c(Cl)cc1Cl`, which outcome is on record?
A: inactive

Q: For `COc1nc(NC(C)C)nc(NC(C)C)n1`, which outcome is on record?
A: inactive

Q: Which outcome does the source give for `Oc1ccccc1-c1ccccc1` here?
A: inactive

Q: With `COc1ccc(C(c2ccc(OC)cc2)C(Cl)(Cl)Cl)cc1` as the compound, how does the outcome read?
A: inactive

Q: For `COc1nc(C)nc(NC(=O)NS(=O)(=O)c2ccccc2CCC(F)(F)F)n1`, which outcome is on record?
A: inactive

Q: How did the outcome turn out when `CCCN(CCC)c1c([N+](=O)[O-])cc(S(N)(=O)=O)cc1[N+](=O)[O-]` was run?
A: inactive

Q: With `CCCCNC(=O)OCC#CI` as the compound, how does the outcome read?
A: inactive

Q: Which outcome does the source give for `CC1=C(C(=O)Nc2ccccc2)SCCO1` here?
A: inactive

Q: With `CCCC1COC(Cn2cncn2)(c2ccc(Cl)cc2Cl)O1` (stereo unspecified) as the compound, how does the outcome read?
A: inactive

Q: Which outcome does the source give for `COC(=O)N(OC)c1ccccc1COc1ccn(-c2ccc(Cl)cc2)n1` here?
A: inactive

Q: With `N#CC(CCc1ccc(Cl)cc1)(Cn1cncn1)c1ccccc1` (stereo unspecified) as the compound, how does the outcome read?
A: inactive
